The results in this text go back to the supplement of paper PMC10338343.

± gives the standard deviation.

In test [1] the test system is MILI (PIWIL2) piRISC loaded with L1MC piRNA (26 nt). The test is described as follows: pre-steady-state target cleavage rate (min^-1); guide: L1MC piRNA 5'p-UAACUAAAUACUAUGCAAGCUGUAGG; higher = faster piRNA-guided slicing of the target. Summed up:
(§1)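 Using HEPES–potassium acetate buffer at 33 °C, 1 nM active affinity-purified piRISC with a single synthetic guide was mixed with 0.1 nM transcribed, DNA-blocked target RNA library for 0–8 or 0–960 min, with or without 500 nM GTSF1 partner protein. Uncleaved targets were sequenced and normalised to depth and to weakly complementary targets, and three trials were pooled with k3 capped at 0.0001 min^-1. A burst-and-steady-state fit gave the pre-steady-state cleavage rate.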

Test [2] deals with EfPiwi piRISC loaded with L1MC piRNA (26 nt). Briefly: pre-steady-state target cleavage rate (min^-1); auxiliary factor: 500 nM Ephydatia muelleri Gtsf1; guide: L1MC piRNA 5'p-UAACUAAAUACUAUGCAAGCUGUAGG; MIWI and MILI are mouse PIWI proteins and EfPiwi is from a freshwater sponge; tags in brackets are library labels; higher = faster piRNA-guided slicing of the target. Summed up:
as §1

Setting [3] is: auxiliary factor: 500 nM mouse GTSF1.

With UCCUCCUACAGGUUCCAUAGUAUUUAGUUA, the “pre-steady-state target cleavage rate” value in test [1] (setting [3]) worked out at 0.0813 ± 0.027; in test [2], 0.0023 ± 0.0012.

For the sequence UCCUGCUACAGCUUGCAUACAAUUUAGUUA, the “pre-steady-state target cleavage rate” value in test [1] (auxiliary factor: none (no GTSF1)) amounted to 0.00287 ± 0.0025; in test [2], 0.00307 ± 0.0028.

Take UCCUGCUACUGCUUGCAUAGUAUUUAGAUA: the results for the “pre-steady-state target cleavage rate” value in test [1] (setting [3]) and in test [2] were 0.0911 ± 0.022 and 0.00383 ± 0.0018, respectively.

UCCUGGAACAGCUUGCAUAGUAAUUUGUUA: the “pre-steady-state target cleavage rate” value amounted to 0.0687 ± 0.013 in test [1] (setting [3]) and 0.0032 ± 0.002 in test [2].

Take UCCUGGAACAGCUUGCAUAGUAUUUUCUUA: the results for the “pre-steady-state target cleavage rate” value in test [1] (setting [3]) and in test [2] were 0.0439 ± 0.014 and 0.00388 ± 0.0027, respectively.

UCCUGCUACAGCUUGCAUAGAUUUAGUUA: the “pre-steady-state target cleavage rate” value in test [1] (setting [3]) came to 0.00937 ± 0.0054; in test [2], 0.00286 ± 0.0015.

For the sequence UCCUCCUUGUGCUUGCAUAGUAUUUAGAAA, the “pre-steady-state target cleavage rate” value stood at 0.0325 ± 0.0085 in test [1] (setting [3]) and 0.00387 ± 0.0022 in test [2].

For UCCUGGAACAGCUUGCAUAGUAUUUUGAUA, the “pre-steady-state target cleavage rate” value in test [1] (setting [3]) was 0.0833 ± 0.019; in test [2] it was 0.00265 ± 0.0024.

On to UCCUGGAUGUCCAUUGCAUAGUAUUUAGUUA, for which the “pre-steady-state target cleavage rate” value in test [1] (setting [3]) worked out at 0.127 ± 0.032; in test [2] it was 0.00326 ± 0.0022.

For UCCUGGAACAGCUUGCAUAAGUAUUUAGUUA, the figures for the “pre-steady-state target cleavage rate” value in test [1] (setting [3]) and in test [2] were 0.00757 ± 0.004 and 0.00284 ± 0.0024, respectively.

In the case of UCCUGGUACAGCUUGCAUAGUAUUAUCUAA, the “pre-steady-state target cleavage rate” value stood at 0.0327 ± 0.012 in test [1] (setting [3]) and 0.00312 ± 0.0027 in test [2].

Turning to UCCUGGAUGAGCUUGCAAAGUAUUUAGAAA, the “pre-steady-state target cleavage rate” value in test [1] (setting [3]) amounted to 0.0447 ± 0.013; in test [2], 0.00395 ± 0.0031.

In the case of UCCUGGAUCAGCUUGCAUAGUAAUUACUUA, the “pre-steady-state target cleavage rate” value in test [1] (setting [3]) came out at 0.0264 ± 0.0065; in test [2], 0.00233 ± 0.0022.

As to UCCUCCUACAGCUAGCAUAGUAUUUACUUA, the “pre-steady-state target cleavage rate” value amounted to 0.15 ± 0.022 in test [1] (setting [3]) and 0.00296 ± 0.0027 in test [2].

As to UCCUGGAUGAGCUUGCAUACUAUUUAGUAA, the “pre-steady-state target cleavage rate” value amounted to 0.00877 ± 0.0036 in test [1] (setting [3]) and 0.00227 ± 0.0018 in test [2].

As for UCCUCCUAGUGCUUGCAUAGUAUUUAGAAA, the “pre-steady-state target cleavage rate” value in test [1] (setting [3]) was determined as 0.0113 ± 0.0046; in test [2], 0.00361 ± 0.0021.

Take UCCUGGAACAGCUUGCACUAGUAUUUAGUUA: the “pre-steady-state target cleavage rate” value in test [1] (setting [3]) is 0.0388 ± 0.0091; in test [2], 0.00312 ± 0.0026.

For the sequence UCCUGCUACAGCUUGCAUAGUAUAUAGAAA, the results for the “pre-steady-state target cleavage rate” value in test [1] (setting [3]) and in test [2] were 0.0314 ± 0.01 and 0.00298 ± 0.0025, respectively.

With UCCUGGAACAGCUUGCAUAAUAUUUAGUUA, the “pre-steady-state target cleavage rate” value was determined as 0.298 ± 0.028 in test [1] (setting [3]) and 0.00487 ± 0.0024 in test [2].

In the case of UCCUCCUACUGCUUGCAUAGUAUUUUCAAA, the results for the “pre-steady-state target cleavage rate” value in test [1] (setting [3]) and in test [2] were 0.0284 ± 0.0085 and 0.00274 ± 0.0026, respectively.

For the sequence UCCUCGAACAGCUUGCAUAGUAUUUUCAAA, the results for the “pre-steady-state target cleavage rate” value in test [1] (setting [3]) and in test [2] were 0.102 ± 0.021 and 0.00321 ± 0.0022, respectively.
